Measurements reported in the supplement of paper PMC11732987, “Enantioselective OTUD7B fragment discovery through chemoproteomics screening and high-throughput optimisation” (Communications Chemistry, 2025).

Legend:
Experiment in all cases: log2 ratio of Biotin-Ahx-Ub-VS probe labelling (fragment/DMSO); higher = less target engagement (more negative = stronger competition), active = hit call of the paper (q ≤ 0.05, log2 ratio ≤ -1)
Conditions in all cases: compound concentration: 200 uM; treatment time: 3 h
USP34 = USP34 (UniProt Q70CQ2)
Chain of USP34 (Q70CQ2 whole entry, the tested form may be a part): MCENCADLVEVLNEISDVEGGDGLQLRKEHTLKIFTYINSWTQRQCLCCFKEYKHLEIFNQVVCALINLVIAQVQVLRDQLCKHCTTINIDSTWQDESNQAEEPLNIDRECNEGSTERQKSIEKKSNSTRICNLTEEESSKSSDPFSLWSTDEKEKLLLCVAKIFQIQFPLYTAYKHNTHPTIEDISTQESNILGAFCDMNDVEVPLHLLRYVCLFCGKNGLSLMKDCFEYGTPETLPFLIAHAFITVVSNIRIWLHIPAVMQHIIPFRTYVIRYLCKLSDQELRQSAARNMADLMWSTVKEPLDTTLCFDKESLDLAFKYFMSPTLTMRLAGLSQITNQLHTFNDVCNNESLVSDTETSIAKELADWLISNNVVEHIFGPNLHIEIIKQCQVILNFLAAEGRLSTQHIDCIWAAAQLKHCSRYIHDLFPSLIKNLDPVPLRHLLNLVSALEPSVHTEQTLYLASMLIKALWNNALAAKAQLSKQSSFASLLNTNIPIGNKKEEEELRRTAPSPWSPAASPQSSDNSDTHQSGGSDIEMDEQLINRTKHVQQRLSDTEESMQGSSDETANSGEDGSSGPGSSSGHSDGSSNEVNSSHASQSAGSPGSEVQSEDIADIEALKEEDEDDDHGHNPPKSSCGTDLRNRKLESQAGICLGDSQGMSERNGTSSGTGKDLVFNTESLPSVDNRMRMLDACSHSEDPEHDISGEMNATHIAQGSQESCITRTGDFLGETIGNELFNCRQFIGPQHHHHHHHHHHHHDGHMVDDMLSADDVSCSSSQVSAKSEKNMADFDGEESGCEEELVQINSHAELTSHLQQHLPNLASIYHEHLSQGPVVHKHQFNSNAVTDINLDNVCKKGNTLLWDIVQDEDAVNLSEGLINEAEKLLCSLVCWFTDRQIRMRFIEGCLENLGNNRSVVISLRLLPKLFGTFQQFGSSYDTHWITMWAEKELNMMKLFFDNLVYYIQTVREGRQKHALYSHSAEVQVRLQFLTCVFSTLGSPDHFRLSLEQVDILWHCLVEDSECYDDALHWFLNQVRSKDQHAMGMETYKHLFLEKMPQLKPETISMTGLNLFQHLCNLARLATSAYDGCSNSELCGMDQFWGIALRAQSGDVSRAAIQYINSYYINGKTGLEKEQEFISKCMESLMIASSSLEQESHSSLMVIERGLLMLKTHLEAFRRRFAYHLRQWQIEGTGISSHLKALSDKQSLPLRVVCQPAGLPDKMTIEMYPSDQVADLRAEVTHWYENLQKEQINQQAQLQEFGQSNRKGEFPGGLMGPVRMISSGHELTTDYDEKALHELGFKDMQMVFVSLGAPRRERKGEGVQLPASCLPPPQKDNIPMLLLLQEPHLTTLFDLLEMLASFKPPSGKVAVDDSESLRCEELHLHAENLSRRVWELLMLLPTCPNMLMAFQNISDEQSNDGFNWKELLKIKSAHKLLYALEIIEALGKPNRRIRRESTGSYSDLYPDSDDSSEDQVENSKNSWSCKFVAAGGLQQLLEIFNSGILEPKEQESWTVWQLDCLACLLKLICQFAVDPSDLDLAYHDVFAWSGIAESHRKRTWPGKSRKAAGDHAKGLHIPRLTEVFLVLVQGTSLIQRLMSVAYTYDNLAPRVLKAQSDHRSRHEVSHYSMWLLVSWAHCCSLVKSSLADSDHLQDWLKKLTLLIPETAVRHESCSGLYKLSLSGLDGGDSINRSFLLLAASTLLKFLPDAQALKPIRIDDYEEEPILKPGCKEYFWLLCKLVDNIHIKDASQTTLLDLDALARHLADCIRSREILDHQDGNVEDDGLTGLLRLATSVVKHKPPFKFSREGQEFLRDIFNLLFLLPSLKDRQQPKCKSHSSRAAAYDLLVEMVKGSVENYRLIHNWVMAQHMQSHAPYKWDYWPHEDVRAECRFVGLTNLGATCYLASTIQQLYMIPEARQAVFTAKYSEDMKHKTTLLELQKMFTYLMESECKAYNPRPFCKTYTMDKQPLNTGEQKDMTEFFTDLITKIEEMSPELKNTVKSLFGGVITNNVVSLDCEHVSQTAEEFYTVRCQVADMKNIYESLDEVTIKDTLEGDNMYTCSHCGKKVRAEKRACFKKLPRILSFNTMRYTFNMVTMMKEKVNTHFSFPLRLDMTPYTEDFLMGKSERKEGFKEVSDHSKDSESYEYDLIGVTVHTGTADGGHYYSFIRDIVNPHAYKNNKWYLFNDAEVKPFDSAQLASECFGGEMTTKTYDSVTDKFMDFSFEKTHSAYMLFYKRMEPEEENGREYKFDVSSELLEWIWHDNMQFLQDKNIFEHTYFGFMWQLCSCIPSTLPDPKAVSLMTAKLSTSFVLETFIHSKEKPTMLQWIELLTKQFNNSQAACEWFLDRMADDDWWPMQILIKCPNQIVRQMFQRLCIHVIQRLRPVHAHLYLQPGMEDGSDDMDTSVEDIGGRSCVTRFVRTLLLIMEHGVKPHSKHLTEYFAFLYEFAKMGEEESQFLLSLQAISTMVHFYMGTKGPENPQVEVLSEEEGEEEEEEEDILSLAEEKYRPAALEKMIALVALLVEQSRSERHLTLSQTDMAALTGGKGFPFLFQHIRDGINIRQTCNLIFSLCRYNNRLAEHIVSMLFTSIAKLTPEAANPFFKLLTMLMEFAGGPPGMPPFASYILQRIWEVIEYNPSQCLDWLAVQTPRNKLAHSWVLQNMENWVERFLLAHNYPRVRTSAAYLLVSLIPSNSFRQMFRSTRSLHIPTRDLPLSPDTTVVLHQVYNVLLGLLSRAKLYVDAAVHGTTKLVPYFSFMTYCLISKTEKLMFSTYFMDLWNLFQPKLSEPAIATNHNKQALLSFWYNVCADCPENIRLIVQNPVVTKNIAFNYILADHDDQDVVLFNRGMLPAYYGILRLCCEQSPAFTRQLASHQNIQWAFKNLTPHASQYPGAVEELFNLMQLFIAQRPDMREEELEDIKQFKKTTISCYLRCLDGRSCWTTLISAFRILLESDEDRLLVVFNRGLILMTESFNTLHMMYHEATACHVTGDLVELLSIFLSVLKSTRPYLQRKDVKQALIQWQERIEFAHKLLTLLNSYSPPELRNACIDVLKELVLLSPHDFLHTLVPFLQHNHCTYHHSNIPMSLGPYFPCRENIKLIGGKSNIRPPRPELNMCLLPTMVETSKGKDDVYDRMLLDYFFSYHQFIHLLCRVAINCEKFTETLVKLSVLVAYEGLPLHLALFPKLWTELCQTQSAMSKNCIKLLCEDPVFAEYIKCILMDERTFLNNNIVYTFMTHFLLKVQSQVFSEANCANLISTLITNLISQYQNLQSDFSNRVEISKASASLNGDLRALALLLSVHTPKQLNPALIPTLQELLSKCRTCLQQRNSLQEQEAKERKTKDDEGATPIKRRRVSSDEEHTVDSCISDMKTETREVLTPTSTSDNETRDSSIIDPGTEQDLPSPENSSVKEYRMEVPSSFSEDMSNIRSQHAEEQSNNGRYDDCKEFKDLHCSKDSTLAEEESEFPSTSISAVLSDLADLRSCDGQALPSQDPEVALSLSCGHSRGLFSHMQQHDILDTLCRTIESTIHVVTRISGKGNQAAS
Procedure, shortened: (§1)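 Fragment (200 µM) or vehicle was incubated for 3 h with triplicate HEK293T lysate samples of 495 µg, which were then treated with Biotin-Ahx-Ub-VS at 0.5 µM final for 1 h. Labelled DUBs were enriched on NeutrAvidin, digested with LysC and trypsin, and analysed by diaPASEF LC-MS/MS. Values are average log2 fragment/vehicle ratios from an unpaired t-test on global-median-normalised Spectronaut label-free quantities, using proteins with ≥2 unique peptides.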

USP36 = target: T1, USP36 (UniProt Q9P275)
T1 sequence (whole entry): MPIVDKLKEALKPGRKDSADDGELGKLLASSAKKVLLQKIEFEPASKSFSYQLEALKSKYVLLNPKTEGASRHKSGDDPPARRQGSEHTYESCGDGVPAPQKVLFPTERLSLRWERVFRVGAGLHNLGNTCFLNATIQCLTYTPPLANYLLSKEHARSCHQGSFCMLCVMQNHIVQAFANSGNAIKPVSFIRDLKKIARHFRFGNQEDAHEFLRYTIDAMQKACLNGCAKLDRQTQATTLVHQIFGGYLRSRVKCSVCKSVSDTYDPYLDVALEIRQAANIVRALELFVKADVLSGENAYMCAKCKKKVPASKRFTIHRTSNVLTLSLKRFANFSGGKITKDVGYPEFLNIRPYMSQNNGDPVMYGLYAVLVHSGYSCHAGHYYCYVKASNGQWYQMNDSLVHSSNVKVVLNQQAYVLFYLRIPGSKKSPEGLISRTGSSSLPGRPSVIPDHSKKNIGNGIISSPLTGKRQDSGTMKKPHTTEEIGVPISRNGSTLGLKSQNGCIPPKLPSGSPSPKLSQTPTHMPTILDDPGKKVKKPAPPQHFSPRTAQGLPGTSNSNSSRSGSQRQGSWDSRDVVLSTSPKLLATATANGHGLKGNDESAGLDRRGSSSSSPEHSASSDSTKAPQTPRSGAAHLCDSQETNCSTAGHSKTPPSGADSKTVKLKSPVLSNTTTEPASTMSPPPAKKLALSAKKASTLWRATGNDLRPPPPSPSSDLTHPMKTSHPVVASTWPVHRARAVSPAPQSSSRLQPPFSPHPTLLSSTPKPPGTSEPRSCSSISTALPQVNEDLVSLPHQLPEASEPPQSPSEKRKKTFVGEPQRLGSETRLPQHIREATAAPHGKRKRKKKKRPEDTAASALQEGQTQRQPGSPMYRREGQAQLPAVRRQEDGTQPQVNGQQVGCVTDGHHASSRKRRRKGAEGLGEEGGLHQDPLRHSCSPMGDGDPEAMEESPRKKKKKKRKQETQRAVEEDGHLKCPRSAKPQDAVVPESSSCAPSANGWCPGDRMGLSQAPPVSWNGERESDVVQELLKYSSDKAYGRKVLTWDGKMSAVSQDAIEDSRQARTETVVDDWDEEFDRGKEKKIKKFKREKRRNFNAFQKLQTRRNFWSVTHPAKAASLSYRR
Procedure, shortened: as §1

USP38 = target: T2, USP38 (UniProt Q8NB14)
T2 sequence (whole entry): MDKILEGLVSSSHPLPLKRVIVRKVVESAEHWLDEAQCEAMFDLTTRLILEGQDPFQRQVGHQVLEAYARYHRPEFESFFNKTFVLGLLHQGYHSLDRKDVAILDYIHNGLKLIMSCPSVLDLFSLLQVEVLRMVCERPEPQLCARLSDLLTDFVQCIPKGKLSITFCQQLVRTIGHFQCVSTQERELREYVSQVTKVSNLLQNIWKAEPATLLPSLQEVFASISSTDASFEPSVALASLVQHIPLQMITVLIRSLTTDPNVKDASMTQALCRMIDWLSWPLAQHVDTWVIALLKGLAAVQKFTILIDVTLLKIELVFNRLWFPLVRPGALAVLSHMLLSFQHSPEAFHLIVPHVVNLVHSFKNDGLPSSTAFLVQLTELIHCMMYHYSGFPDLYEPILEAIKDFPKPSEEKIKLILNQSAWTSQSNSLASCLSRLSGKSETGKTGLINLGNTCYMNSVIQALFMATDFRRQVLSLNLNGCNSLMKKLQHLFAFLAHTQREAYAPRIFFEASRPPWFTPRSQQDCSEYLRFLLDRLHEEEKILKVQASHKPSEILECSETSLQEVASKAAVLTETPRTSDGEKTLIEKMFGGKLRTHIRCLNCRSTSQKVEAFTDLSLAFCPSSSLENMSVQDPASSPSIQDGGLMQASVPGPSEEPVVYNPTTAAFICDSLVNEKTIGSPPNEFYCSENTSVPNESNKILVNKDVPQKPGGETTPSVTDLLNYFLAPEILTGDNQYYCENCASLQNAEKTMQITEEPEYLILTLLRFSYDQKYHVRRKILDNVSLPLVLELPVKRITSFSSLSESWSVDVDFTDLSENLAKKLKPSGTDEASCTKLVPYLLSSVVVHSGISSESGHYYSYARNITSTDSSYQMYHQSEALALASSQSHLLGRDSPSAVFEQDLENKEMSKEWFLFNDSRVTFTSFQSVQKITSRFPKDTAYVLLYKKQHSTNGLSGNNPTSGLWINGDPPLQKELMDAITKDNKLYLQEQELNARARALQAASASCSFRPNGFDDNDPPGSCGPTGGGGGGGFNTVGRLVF
Procedure, shortened: as §1

USP39 = target: T3, USP39 (UniProt Q53GS9)
T3 sequence (whole entry): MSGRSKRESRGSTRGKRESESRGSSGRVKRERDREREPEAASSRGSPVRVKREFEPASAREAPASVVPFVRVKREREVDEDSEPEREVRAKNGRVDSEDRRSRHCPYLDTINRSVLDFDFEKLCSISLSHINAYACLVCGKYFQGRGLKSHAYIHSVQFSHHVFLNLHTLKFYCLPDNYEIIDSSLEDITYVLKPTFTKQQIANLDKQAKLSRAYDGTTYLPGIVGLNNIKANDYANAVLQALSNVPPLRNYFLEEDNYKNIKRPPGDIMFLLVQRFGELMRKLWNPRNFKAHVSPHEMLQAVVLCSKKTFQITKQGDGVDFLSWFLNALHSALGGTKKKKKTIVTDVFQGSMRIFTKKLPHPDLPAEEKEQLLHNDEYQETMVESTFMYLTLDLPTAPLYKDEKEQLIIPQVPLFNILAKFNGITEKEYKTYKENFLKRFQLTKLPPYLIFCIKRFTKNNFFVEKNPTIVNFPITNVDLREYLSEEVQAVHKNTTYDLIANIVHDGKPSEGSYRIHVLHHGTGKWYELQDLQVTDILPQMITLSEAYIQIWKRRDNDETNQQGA
Procedure, shortened: as §1

USP4 = target: T4, USP4 (UniProt Q13107)
T4 sequence (whole entry): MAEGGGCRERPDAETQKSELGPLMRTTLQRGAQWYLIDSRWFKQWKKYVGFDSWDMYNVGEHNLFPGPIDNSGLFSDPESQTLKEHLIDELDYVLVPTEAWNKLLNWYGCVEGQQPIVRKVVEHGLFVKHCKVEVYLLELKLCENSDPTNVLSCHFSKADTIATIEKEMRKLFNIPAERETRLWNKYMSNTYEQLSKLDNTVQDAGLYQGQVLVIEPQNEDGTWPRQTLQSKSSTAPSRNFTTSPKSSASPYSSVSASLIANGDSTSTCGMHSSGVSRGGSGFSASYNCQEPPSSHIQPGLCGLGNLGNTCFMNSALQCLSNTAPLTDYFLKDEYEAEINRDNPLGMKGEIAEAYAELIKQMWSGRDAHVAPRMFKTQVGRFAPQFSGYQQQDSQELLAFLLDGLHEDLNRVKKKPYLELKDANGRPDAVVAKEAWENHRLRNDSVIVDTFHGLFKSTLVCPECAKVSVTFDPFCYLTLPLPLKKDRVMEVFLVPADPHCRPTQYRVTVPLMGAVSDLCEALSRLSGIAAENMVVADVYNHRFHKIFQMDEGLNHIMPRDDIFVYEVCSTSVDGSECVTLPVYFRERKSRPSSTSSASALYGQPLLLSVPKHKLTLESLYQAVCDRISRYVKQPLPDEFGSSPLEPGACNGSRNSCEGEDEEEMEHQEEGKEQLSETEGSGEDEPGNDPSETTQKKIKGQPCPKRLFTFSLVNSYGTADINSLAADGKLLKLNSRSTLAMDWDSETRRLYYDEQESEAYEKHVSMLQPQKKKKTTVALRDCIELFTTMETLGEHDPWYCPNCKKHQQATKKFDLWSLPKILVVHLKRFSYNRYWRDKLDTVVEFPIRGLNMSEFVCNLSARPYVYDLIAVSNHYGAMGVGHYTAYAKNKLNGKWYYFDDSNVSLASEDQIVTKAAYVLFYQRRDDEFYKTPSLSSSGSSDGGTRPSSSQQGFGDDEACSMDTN
Procedure, shortened: as §1

Measured: log2 ratio of Biotin-Ahx-Ub-VS probe labelling

O=C(CCl)NCCc1ccc(F)cc1
inactive: USP34 -0.0755 | USP36 0.207 | USP38 0.0565 | USP39 0.108 | USP4 -0.11
